Results from PubChem BioAssay (NCATS).
Inconclusive results are not listed. Where a call stands in place of a potency, no number is given. Active and inactive are the calls of the source. The call rests on the fitted dose curve; in most records, active means well fitted inhibition curve with a large enough effect; inconclusive means small, poorly fitted or top-dose-only effect; inactive means no such curve, though single readings can be large or run the other way. *1 amine or outer side, *2 acyl side, *3 side chain or, on linkers, in order; H or OH if unused. Where a SMILES comes first, the peptide text is derived from it. Bridges are numbered along the chain shown (N, C = ends). [ ]: non-standard residue; d: D form. The star is where a group is joined. pTerphenylCO(4''-OnC5H11) = CCCCCOc1ccc(-c2ccc(-c3ccc(C(=O)*)cc3)cc2)cc1; Orn(4R-OH,5R-OH) = O=C([C@H](C[C@@H](O)[C@@H](O)N[*:3])N[*:1])[*:2]; hTyr(3S-OH,4S-OH) = N[C@H](C(=O)O)[C@H](O)[C@@H](O)c1ccc(O)cc1; Pro(3S-OH,4S-Me) = C[C@H]1CN[C@H](C(=O)O)[C@H]1O; Hyp = O=C(O)[C@@H]1C[C@@H](O)CN1

Assay: P-glycoprotein substrates identified in KB-3-1 adenocarcinoma cell line, qHTS therapeutic library screen (AID 1346986); further: nearly all actives have a fitted effect of over 60% in size;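 further: potency is for cytotoxicity meaning loss of cell viability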
Details: KB-3-1 parental cells viability, CellTiter-Glo, 72 h; series mostly up to 44.5 µM; activity change, negative = cytotoxicity: at the top concentration
Method in brief: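 Counter-screen: cherry-picked hits retested in the KB pair and in HEK-293 pcDNA/MDR-19 cells ± tariquidar. Primary screen used 72 h CellTiter-Glo viability in KB-3-1 and KB-8-5-11.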
Potency means the concentration at half of the fitted maximal effect.

| SMILES | Potency | outcome |
| --- | --- | --- |
| CN(CC1COCCO1)S(=O)(=O)Nc1ccc2ccc3ncc(-c4cnn(C)c4)cc3c(=O)c2c1 (configuration not stated) | 11.6 µM (active) | – |
| COc1cc(/C=C2\CC[C@H]3COC[C@@H](c4cc(F)c(F)c(F)c4)N3C2=O)ccc1-n1cnc(C)c1 | – | inactive |
| COc1ccc2[nH]c(=O)c3c(c2c1)OC(C)(C)C=C3 | – | inactive |
| CC(=O)O[C@H]1CC[C@]2(C)[C@H]3CC[C@]4(C)Oc5oc(C)cc(=O)c5C[C@H]4[C@]3(C)CC[C@H]2C1(C)C | – | inactive [at 17.4 µM] |
| Cc1[nH]c2ccccc2c1CCNC(=O)c1cccs1 | – | inactive |
| O=C(/C=C/c1ccccc1O)O[C@@H]1O[C@H](CO)[C@@H](O)[C@H](O)[C@H]1O | – | inactive |
| COc1cc2ncc(-c3ccccc3)nc2cc1OC | 7.31 µM (active) | – |
| C=C(C)C(=O)O[C@H]1[C@H]2C(=C)C(=O)O[C@@H]2/C=C(\CO)CC/C=C(/C=O)[C@@H]1O | – | inactive |
| O=C(O)CCc1nccc2c1[nH]c1ccccc12 | – | inactive |
| CCCCCOc1ccc(-c2ccc(-c3ccc(C(=O)N[C@H]4C[C@@H](O)[C@@H](O)NC(=O)[C@@H]5[C@@H](O)[C@@H](C)CN5C(=O)[C@H]([C@@H](C)O)NC(=O)[C@H]([C@H](O)[C@@H](O)c5ccc(O)cc5)NC(=O)[C@@H]5C[C@@H](O)CN5C(=O)[C@H]([C@@H](C)O)NC4=O)cc3)cc2)cc1 ({pTerphenylCO(4''-OnC5H11)}-[Orn(4R-OH,5R-OH)]T[Hyp][hTyr(3S-OH,4S-OH)]T[Pro(3S-OH,4S-Me)]; lactam 1-C) | – | inactive [at 17.4 µM] |
| COC1=CC(=O)C=C(C)C12Oc1c(Cl)c(OC)cc(OC)c1C2=O (configuration not stated) | – | inactive |
| C=C[C@]1(C)C[C@H](O)[C@H]2C(=C)C(=O)O[C@@H]2[C@H]1C(=C)CO | – | inactive |
| C1=C/COCc2cc(ccc2OCCN2CCCC2)Nc2nccc(n2)-c2cccc(c2)COC/1 | 4.61 µM (active) | – |
| CC(=O)c1c(C)cc2cccc(O)c2c1O[C@@H]1O[C@H](CO)[C@@H](O)[C@H](O)[C@H]1O | – | inactive |
| COCCCNC(=O)c1ccc(Cn2c(=O)c3ccccc3n(Cc3ccc(C(C)C)cc3)c2=O)cc1 | – | inactive |
| CC#CC(=O)Nc1ccc2ncnc(Nc3cccc(Br)c3)c2c1 | 10.3 µM (active) | – |
| C=C(COC(=O)C(O)C(O)CN)C12OC1C1(C)C(=CC2=O)C(O)C(O)CC1C (configuration not stated) | – | inactive |
| Cc1nc(C(=O)N2CCC[C@H]2Cc2nnc(-c3ccccc3)o2)c(-c2ccccc2F)s1 | – | inactive |
| COc1ccc(C(=O)O[C@H]2C=COC=C3C=C4C(=O)N(C)C(=S)C(=O)N4[C@@H]32)cc1Oc1cc(C=O)ccc1O | – | inactive [at 17.4 µM] |

| SMILES | Potency | outcome |
| --- | --- | --- |
| Cc1c(F)ccc(C(=O)Nc2cc([N+](=O)[O-])ccc2N2CCN(C)CC2)c1Cl | – | inactive |
| COC(CCc1ccc(O)cc1)CC(=O)CCc1ccc(O)cc1 (configuration not stated) | – | inactive |
| C=C1C(OC2OC(CO)C(O)C(O)C2O)CC2C(C)(C)C(O)CCC2(C)C1CC/C(C)=C\COC(=O)CC(=O)O (configuration not stated) | – | inactive [at 17.4 µM] |
| C=C(C)C1CCC2(C(=O)O)CCC3(C)C(CCC4C5(C)C(C=O)C(O)C(C)(C)C5CCC43C)C12 (configuration not stated) | – | inactive [at 17.4 µM] |
| CC(=O)O[C@@H]1C2=C(O)C(=O)[C@](C)(OC(C)=O)C(=O)C2=CO[C@@]12O[C@@H](C)CC[C@H]2OC(C)=O | – | inactive [at 17.4 µM] |
| C=C1CCC2[C@](C)(CCC[C@@]2(C)C=O)[C@H]1CC/C(C)=C/CO (some centres not stated) | – | inactive |
| C=CCCN1CCC2(CC1)CN(C(=O)c1c(F)cccc1F)c1ccc(Cl)cc12 | – | inactive |
| CCC(C)C1NC(=O)C(Cc2ccccc2)NC(=O)C(CCCCCC(=O)C(O)CO)NC(=O)C2CCCCN2C1=O (configuration not stated) | – | inactive [at 17.4 µM] |
| COc1cc(OC)c2c(=O)[nH]c(-c3cc(C)c(OCCO)c(C)c3)nc2c1 | – | inactive |
| CCC(C)/C=C(C)/C=C/C1=CC2=C(Cl)C(=O)C(C)(OC(C)=O)C(=O)C2(O)C(OC)O1 (configuration not stated) | – | inactive [at 17.4 µM] |
| CCOc1ccc(-n2c(C(C)N(Cc3cccnc3)C(=O)Cc3ccc(F)c(C(F)(F)F)c3)nc3ncccc3c2=O)cc1 (configuration not stated) | – | inactive |
| COc1cc(O)c2c(c1)/C=C/C[C@H](O)[C@H](O)C(=O)/C=C\C[C@H](C)OC2=O | 6.51 µM (active) | – |
| CC1(C)CC[C@]2(C(=O)O)[C@H](O)C[C@]3(C)C(=CCC4[C@@]5(C)CC[C@H](O[C@@H]6O[C@H](CO[C@@H]7OC[C@H](O)[C@H](O)[C@H]7O[C@@H]7OC[C@H](O)[C@H](O)[C@H]7O)[C@@H](O)[C@H](O)[C@H]6O)C(C)(C)C5CC[C@]43C)[C@@H]2C1 (some centres not stated) | – | inactive [at 9.29 µM] |
| CN1c2c(nc(N)[nH]c2=O)NC[C@@H]1CNc1ccc(C(=O)N[C@@H](CCC(=O)O)C(=O)O)cc1 | – | inactive |
| CCN1CCC[C@@H]1CNC(=O)c1ccc2c(c1)NC(=O)c1cccc(C)c1S2 | – | inactive |
| CC1(CO)CC(O)[C@]2(C(=O)O)CCC34CC3(C=CC3[C@]5(C)C(CC[C@]34C)C(C)(CO)[C@@H](O)[C@H](O)[C@@H]5O)C2C1 (some centres not stated) | – | inactive [at 17.4 µM] |
| COc1cc2ncnc(Nc3cccc(I)c3)c2cc1OC | 6.51 µM (active) | – |
| C=C1C(=O)O[C@@H]2/C=C(\CO)CC/C=C(\CO)[C@H](OC(C)=O)C(OC(=O)C(C)CC)C12 (some centres not stated) | – | inactive [at 17.4 µM] |
